The record followed here is ChEMBL document CHEMBL3988442, “University of Dundee, Small-Polar-MMV Screening Library” (2021).

Structures are written as SMILES.

The assay deals with AMP-activated protein kinase, AMPK (Homo sapiens) (UniProt P54646+O43741+P54619+Q9UGJ0+Q9Y478+Q13131+Q9UGI9). Put plainly: AMP-dependent Kinase enzyme assay. An in vitro enzyme assay that detects ADP turnover that is directly proportional to AMPK activity. This uses naive AMPK that is activated during the assay with MK-8722. Also noted: scale not given: direction of the effect not stated beside the values. The class given is functional. Particulars: 30 µM.
Consider `O=C(Nc1cccc(C(=O)OCC2CCCN2)c1)c1ccoc1` (centres undefined), for which the Percent Effect was determined as 0.474%.

As for `COCC1(C(=O)N[C@H]2CN(c3ccnc(C)c3)C[C@@H]2C2CC2)CCC1`, the Percent Effect is -1.57%.

As for `Cc1nc2c(c(NCC(=O)NC(C)C)n1)Cc1ccccc1OC2`, the Percent Effect came to 5.96%.

With `COCCN(C)C(=O)NCCc1coc(-c2ccc(C)cc2)n1`, the Percent Effect was -3.83%.

For the molecule `CCCc1ccc(CN2CCC3(CCC(=O)N(C)CC3)CC2)o1`, the Percent Effect was found to be 1.5%.

On to `O=C(CCn1ccnc1)N1CCC(c2nnc(-c3ccccn3)o2)CC1`, for which the Percent Effect was 1.44%.

Turning to `CC1CCCCN1C(=O)Cn1cnc(C#N)n1` (centres undefined), the Percent Effect was -5.33%.

In the case of `O=C(O)c1cn(CC2CCCN(c3ccc4ccccc4n3)C2)nn1` (centres undefined), the Percent Effect is -0.883%.

Turning to `Cc1cccnc1NC(=O)c1ccc(F)c(S(=O)(=O)NC2CC2)c1`, the Percent Effect was -4.18%.

For the molecule `CCOc1ccc(Cl)cc1CCNC(=O)Cn1ccccc1=O`, the Percent Effect was determined as 16.7%.

Take `CC(C)c1cc(C2CCN(C(=O)Cn3nc4ccccc4n3)CC2)[nH]n1`: the Percent Effect is 13.1%.

In the case of `O=C(Nc1ccccn1)c1ccc(F)c(S(=O)(=O)NC2CC2)c1`, the Percent Effect stood at 1.7%.

With `CC(O)c1cccc(OCc2ccon2)c1` (centres undefined), the Percent Effect was 4.94%.

For the molecule `O=C(NCC(O)c1cccc(O)c1)C1CCN(C2CCCCC2)CC1` (centres undefined), the Percent Effect stood at 0.496%.

On to `Fc1cccc(OC2CCN(CCn3cc4ccccc4n3)CC2)c1`, for which the Percent Effect turned out to be 7.33%.

For the molecule `CCCN(Cc1nnnn1C1CC1)CC1COc2ccccc2O1` (centres undefined), the Percent Effect came out at 7.59%.

Regarding `CN(CCOc1ccccc1)C(=O)Nc1cccn(C)c1=O`, the Percent Effect was -59.2%.

With `Cc1nc(N(C)C)cc(C2(C)CCCNC2)n1` (centres undefined), the Percent Effect amounted to 10.2%.

For `Cc1ccc(-c2noc(C3CCN3C(=O)c3ccn(C)n3)n2)s1` (centres undefined), the Percent Effect was determined as 12%.

Consider `CN(Cc1ccsc1)C(=O)c1nc(N2CCCC2)ncc1Cl`, for which the Percent Effect was -1.6%.

In the case of `CCn1ccnc1CNCc1ccc(C)cc1OC(C)(C)C`, the Percent Effect was found to be 25.5%.

With `O=C(CNc1ccc(OC2CCOC2)cc1)NCc1ccco1` (centres undefined), the Percent Effect was 7.98%.

Consider `N[C@H]1CN(C(=O)c2ccc3[nH]c(CO)nc3c2)C[C@@H]1c1ccccc1`, for which the Percent Effect came to 3.57%.

With `Cc1nsc(N2CCCN(CC(=O)N(C)C3CC3)CC2)n1`, the Percent Effect turned out to be 7.25%.

As for `CCC(C)NC(=O)Nc1cccc(OCC#N)c1` (centres undefined), the Percent Effect is -0.326%.

On to `COCCNC(=O)NCc1ccc(-n2ccc(C(F)(F)F)n2)cc1`, for which the Percent Effect was -8.71%.

As for `O=S(=O)(c1cccnc1)N1CCCCC1CCN1CCOCC1` (centres undefined), the Percent Effect is 16.1%.

For the molecule `CCN(C)C(=O)c1cccc(S(=O)(=O)NCCc2csc(N)n2)c1`, the Percent Effect was -0.697%.

Take `CC1(C)Cc2nc(C(C)(C)C)ncc2C(NC(=O)Cc2nnn[nH]2)C1` (centres undefined): the Percent Effect is -20.8%.

Consider `CCc1csc(CNc2cc(C)nc(-c3cccnc3)n2)n1`, for which the Percent Effect is 18.4%.

On to `CCN(Cc1cnn(CC)c1)Cc1c(Cl)cncc1Cl`, for which the Percent Effect came to 6.24%.

With `O=C(c1cc(C2CC2)nc2onc(-c3ccccc3)c12)N1CC[C@H](O)C1`, the Percent Effect is 4.74%.

For `Cc1cc(C[S+]([O-])Cc2ccccc2C)no1` (centres undefined), the Percent Effect came to 5.62%.

Regarding `CCc1csc(NC(=O)Nc2c(C)n[nH]c2C)n1`, the Percent Effect is -1.09%.

Regarding `O=S(=O)(c1cn[nH]c1)N1CCC(O)(CN2CCOCC2)C1` (centres undefined), the Percent Effect came out at 3.92%.

Take `CCc1ccc(N2CCC(NS(=O)(=O)N(CC)CC)CC2)cc1`: the Percent Effect came out at 1.78%.

For the molecule `Cc1nc(C)c(C(=O)N2C[C@@H](C(=O)O)[C@H](C3CC3)C2)s1`, the Percent Effect was found to be 7.29%.

Consider `CCCOc1cccc(OCc2ccon2)c1`, for which the Percent Effect was found to be 4.13%.

In the case of `Cn1cc(S(=O)(=O)NCCc2ccsc2)cn1`, the Percent Effect turned out to be 13.7%.
